{
  "source": "PubChem BioAssay (NCI)",
  "note": "This is part of a sample that, as a whole, favours compounds with a hit. Of some 79,000 tested, about 15% had one in any assay. Unmarked numbers belong to inactive results. Rule as the data show it: active = growth inhibition above about 70%; inactive = the rest.",
  "data": [
    {"assay": "NCI Yeast Anticancer Drug Screen. Data for the mlh1 rad18 strain (AID 175)", "conditions": "S. cerevisiae mlh1 rad18 strain growth inhibition; at 50.0 µM; active compounds read high", "procedure,_shortened": "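Compound-treated yeast growth, normalised to vehicle controls. Strain bears defined DNA repair mutations.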", "units": {"growth inhibition": "%"}, "values": [
      {"smiles": "Cc1cccc(CO)c1", "growth inhibition": -22.1},
      {"smiles": "O=C(NCO)c1ccccc1", "growth inhibition": 27.9},
      {"smiles": "CC1(C(=O)O)NC(C(=O)O)Cc2c1[nH]c1ccccc21", "note": "(centres undefined)", "growth inhibition": 13.3},
      {"smiles": "COc1ccc(C2(O)CCCCC2)cc1", "growth inhibition": 28.2},
      {"smiles": "NNc1ccccc1C(=O)O", "growth inhibition": 14.8},
      {"smiles": "CCS(=O)(=O)CCCl", "growth inhibition": 5.85},
      {"smiles": "COC1=CC(=O)c2nc(Cl)ccc2C1=O", "growth inhibition": 24.6},
      {"smiles": "COC(=O)c1ccccc1N(C)C", "growth inhibition": 0.9},
      {"smiles": "Cc1cc(=O)[nH]c(NN=C2CCCC2)n1", "growth inhibition": -27.1},
      {"smiles": "CCOC(=O)C/C(C)=N\\O", "growth inhibition": 2.4},
      {"smiles": "CC1(C)OC(=O)C(c2ccsc2)C(=O)O1", "growth inhibition": -3.7},
      {"smiles": "O=C(Nc1ccccc1)OCCc1ccccc1", "growth inhibition": 34.2},
      {"smiles": "C=CC(=O)OCCCCCCCC", "growth inhibition": 2.85},
      {"smiles": "Cc1c(C(=O)O)c(=O)n(-c2ccccc2)n1C", "growth inhibition": 13.6},
      {"smiles": "C=CCCCCCCCCCOC(C)=O", "growth inhibition": 8.25},
      {"smiles": "O=C(O)CSCSCC(=O)O", "growth inhibition": 3.1},
      {"smiles": "CC(=O)OC(OC(C)=O)C1CCCO1", "note": "(centres undefined)", "growth inhibition": 1.1},
      {"smiles": "S=C1NCc2cncnc2N1", "growth inhibition": 18.8},
      {"smiles": "Cc1ccncc1C(N)=O", "growth inhibition": 3.3},
      {"smiles": "CSC[C@H](NC(=O)COc1cccc2cnccc12)C(=O)NC(Cc1ccccc1)C(O)C(=O)N1CSC[C@H]1C(=O)NC(C)(C)C", "note": "(some centres undefined)", "growth inhibition": -51.4},
      {"smiles": "CC1CC(O)C2C3(C)CCCC2(COC3=O)C12CCC1(CCOC1=O)O2", "note": "(centres undefined)", "growth inhibition": 13.6},
      {"smiles": "CC(C)(C)n1nc(C2CC2)c(Br)c1NC(=O)c1ccccc1F", "growth inhibition": 10.9},
      {"smiles": "Nc1ccc(N)c([N+](=O)[O-])c1", "growth inhibition": -15.2},
      {"smiles": "CC(C)=NNC(N)=S", "growth inhibition": -3.95},
      {"smiles": "CC(=O)Nc1cccc(Cl)c1C", "growth inhibition": -0.35},
      {"smiles": "CN(C)c1ccc2oc(=O)c3ccccc3c2c1", "growth inhibition": -33},
      {"smiles": "O=[N+]([O-])c1ccccc1S(=O)c1ccccc1[N+](=O)[O-]", "growth inhibition": 14.7},
      {"smiles": "CC1CCCCN1C(=S)Nc1ccc(S(=O)(=O)N2CCCCC2)cc1", "note": "(centres undefined)", "growth inhibition": -18.7},
      {"smiles": "CCCCC(=O)c1ccc(OC)cc1", "growth inhibition": -6.4},
      {"smiles": "Cc1cc(C)cc(NCCC#N)c1", "growth inhibition": -17.4},
      {"smiles": "CCOC(=O)c1[nH]c(C)c(C(=O)O)c1C", "growth inhibition": -11.2},
      {"smiles": "c1ncc2[nH]cnc2n1", "growth inhibition": 6.3},
      {"smiles": "N#CSc1cc(S(N)(=O)=O)ccc1N", "growth inhibition": 32},
      {"smiles": "Cc1cc(=O)n(-c2ccc(F)cc2)[nH]1", "growth inhibition": 12.1},
      {"smiles": "Sc1ccc(Nc2c3ccccc3nc3ccccc23)cc1", "growth inhibition": 54.6},
      {"smiles": "COC(=O)Nc1nc2ccc(C(=O)c3ccc(F)cc3)cc2[nH]1", "growth inhibition": -43.9},
      {"smiles": "O=C(O)c1cc([N+](=O)[O-])ccc1Cl", "growth inhibition": 34.4},
      {"smiles": "Cc1cc(N)ccc1-c1ccc(N)cc1C", "growth inhibition": 37.8},
      {"smiles": "Cc1ccc(C(=O)N/N=C/c2ccc3c(c2)OCO3)cc1", "growth inhibition": 6.75}
    ]}
  ]
}
